Compounds without any hit were thinned out: in the full panel of roughly 83,000, 20% have a hit.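 Negative percent growth values reflect cell death: -40 means 40% of the cells present at the start died, and -100 means all died.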 Values without a mark were called inactive. Calls of active or inactive are those of the source. How the source made its calls: active means growth percent below 10; inactive means the rest.

Test in all cases: NCI-60 one-dose screen, 48 h (100 = growth as untreated, 0 = no growth, -100 = all killed)
What all share (conditions): 10 µM unless noted

For experiment [1], the system named is RPMI-8226 leukemia.
Experiment [2] deals with OVCAR-8 ovarian.
Experiment [3] has as its system OVCAR-5 ovarian.
Experiment [4] concerns OVCAR-4 ovarian.
Experiment [5] has as its system SK-OV-3 ovarian.
For experiment [6], the system named is IGROV1 ovarian.
Experiment [7] has as its system OVCAR-3 ovarian.
Experiment [8] relates to HS 578T breast.
Experiment [9] relates to NCI/ADR-RES ovarian.
Experiment [10] has as its system SR leukemia.

On to `NS(=O)(=O)c1ccc(-n2ncc3c(SCc4ccccc4)ncnc32)cc1`, for which the growth in experiment [1] is 91.9%; in experiment [2], 96.1%; in experiment [3], 99.7%; in experiment [4], 104%; in [5], 108%; in experiment [6] it was 85.9%. Moreover, the growth in [7] is 99.4%; in experiment [8] it was 97.3%; in experiment [9], 101%.

For `COc1ccccc1NC(=O)c1sc2nc3c(cc2c1N)C(=O)CCC3`, the growth in experiment [1] is 84.3%; in experiment [2], 90.6%; in experiment [3], 76.1%; in experiment [4], 91.4%; in experiment [5], 39%; in [6], 82.9%. In addition, the growth in experiment [7] is 87%; in [8], 65.6%; in [9] it was 58.6%.

Turning to `Cc1ccc(NC(=O)c2sc3nc4c(cc3c2N)C(=O)CCC4)cc1`, the growth in experiment [1] is 93.4%; in [2] it was 98.3%; in [3], 78.6%; in [4], 106%; in experiment [5] it was 37.5%; in experiment [6], 95.9%. Besides, the growth was 133% in experiment [7], 107% in experiment [8] and 98.2% in [9].

With `NC(=O)c1cc(Br)cc(Br)c1NS(=O)(=O)c1ccccc1`, the growth is 97.2% in [1]; 114% in experiment [2]; 108% in experiment [3]; 95.8% in experiment [4]; 102% in experiment [5]; 94.9% in experiment [6]. Further, the growth was 106% in [7], 105% in experiment [8] and 103% in [9].

`COc1ccc(OC)c2c1CCC1(C2)NC(=O)NC1=O` (stereo unspecified): the growth in experiment [1] is 102%; in [2], 97.8%; in experiment [3] it was 101%; in [4] it was 101%; in [5], 102%; in experiment [6], 110%. Moreover, the growth in experiment [7] is 126%; in experiment [8] it was 85.6%; in experiment [9], 102%.

For `C[C@]12CC[C@H](O)CC1=CC[C@@H]1[C@@H]2CC[C@]2(C)C(c3cccnc3)=CC[C@@H]12`, the growth in [10] was 0.438% (active); in experiment [3], 92.3%; in [4], 49.7%; in experiment [5] it was 87.8%; in experiment [6], 43.5%; in experiment [7], 56.1%. The growth in [8] is 13.6%; in [9], 49.9%.

As to `O=C(Oc1ccccc1)C(Br)C(Br)c1ccccc1` (stereo unspecified), the growth is -23.6% (active) in experiment [10]; 103% in experiment [2]; 102% in experiment [3]; 114% in [5]; -47% (active) in experiment [7]; 85.9% in [8]. In addition, the growth in experiment [9] is 113%.

For `CCOC(=O)Nc1ccc2c3c(cccc13)-c1ccccc1-2`, the growth was 13.6% in experiment [10]; 63.6% in [3]; 48.5% in experiment [4]; 62.7% in [5]; 20.9% in experiment [6]; -19.8% (active) in [7]. Besides, the growth in experiment [8] was 16.6%; in experiment [9] it was 7.96% (active).

`O=C1/C(=C/c2cccc(Cl)c2)CCc2ccccc21`: the growth in experiment [1] was 22.3%; in experiment [2], 91.1%; in experiment [3], 111%; in [4], 100%; in [5] it was 114%; in experiment [6] it was 94%. Besides, the growth in experiment [7] was 104%; in experiment [8], 110%; in experiment [9] it was 100%.

As to `O=C1/C(=C/c2ccccc2Cl)CCc2ccccc21`, the growth in experiment [1] is 95.4%; in [2] it was 96.7%; in experiment [3], 109%; in experiment [4], 110%; in experiment [5], 116%; in [6] it was 97.3%. For the same compound, the growth in experiment [7] is 112%; in experiment [8], 99.1%; in experiment [9], 102%.

As for `C(#Cc1ccccc1C#Cc1ccccn1)c1ccc(OCCCCCCOc2ccc(C#Cc3ccccc3C#Cc3ccccn3)cc2)cc1`, the growth is 5% (active) in experiment [1]; 47.6% in experiment [2]; 85.4% in [3]; 46.5% in [4]; 80.9% in experiment [5]; -48.8% (active) in experiment [6]. The growth in experiment [7] is 35.5%; in [8], 72.7%; in experiment [9], 40%.

Regarding `Nc1nc2c(c(=O)[nH]1)C1(C(=O)Nc3ccccc31)c1c(nc(N)[nH]c1=O)N2`, the growth in [1] is 96.2%; in experiment [2], 114%; in experiment [3], 112%; in experiment [4] it was 102%; in experiment [5], 108%; in experiment [6], 101%. Further, the growth in experiment [7] was 103%; in experiment [8], 110%; in [9], 102%.

With `C[C@H]1c2cccc(O)c2C(O)=C2C(=O)[C@]3(O)C(O)=C(C(N)=O)C(=O)[C@@H](N(C)C)[C@@H]3[C@@H](O)[C@@H]21`, the growth was 27% in [1]; 33.5% in [2]; 78.4% in [3]; 66.8% in experiment [4]; 70.2% in [5]; 21.4% in experiment [6]. Also, the growth in experiment [7] was 49%; in experiment [8], 69.8%; in experiment [9], 66%.

As for `CC(C)=CCCC(C)c1ccc(C)c2c1OCN(CC1CCNCC1)C2` (stereo unspecified), the growth in [1] is 23.7%; in experiment [2] it was 75.3%; in [3], 81.1%; in experiment [4] it was 91.7%; in experiment [5], 87%; in [6], 78.7%. For the same compound, the growth in experiment [7] is 77.2%; in experiment [8] it was 64.3%; in experiment [9] it was 83.5%.

Consider `COc1cc(/C=C/C(=O)c2c(C)n([O-])c3ccccc3[n+]2=O)cc(OC)c1OC`, for which the growth in experiment [1] was 9.32% (active); in [2], 30.6%; in experiment [3] it was 80.6%; in experiment [4], 46.9%; in experiment [5], 58.3%; in [6] it was -15.8% (active). In addition, the figures for the growth in [7], in experiment [8] and in [9] were 59.2%, 43.2% and 43.4%, respectively.

Regarding `COc1ccc(/C=C/C(=O)c2cccc(NS(C)(=O)=O)c2)cc1`, the growth is -10.2% (active) in [10]; 94.9% in experiment [3]; 81.5% in [4]; 110% in experiment [5]; 7.92% (active) in experiment [6]; 78.1% in [7]. Further, the growth in [8] was 83.2%; in experiment [9], 85.2%.

As to `O=C(Oc1cccc2ccccc12)c1ccccc1C(=O)c1ccccc1`, the growth is 3.67% (active) in experiment [10]; 91.7% in experiment [2]; 102% in [3]; 65.6% in experiment [7]; 93.5% in [8]; 90.4% in experiment [9].

With `CN1CCN(CCCCCN=c2cc3c(=O)n(CCCCCN4CCN(C)CC4)c(=O)c4c(NCCCCCN5CCN(C)CC5)cc5c(O)n(CCCCCN6CCN(C)CC6)c(=O)c2c5c4-3)CC1`, the growth is 1.43% (active) in experiment [10]; 12.6% in experiment [2]; -9.79% (active) in experiment [3]; -29.6% (active) in [5]; -0.0469% (active) in experiment [6]; 3.82% (active) in experiment [7]. The growth was -2.4% (active) in [8] and 110% in [9].

On to `CC[C@@H](C)/C=C(C)/C=C/C(=O)c1c(O)c(-c2ccc(O)cc2)cn(OC2CC(=O)CCC(C)OC(=O)CC2O)c1=O` (stereo partly specified), for which the growth in [10] was 7.95% (active); in experiment [2], 17.5%; in [3] it was 53.8%; in experiment [6], 4.73% (active); in experiment [8] it was 35.1%; in [9] it was 5.21% (active).

On to `COc1cccc(/C=C2\Cc3ccccc3C2=O)c1`, for which the growth in experiment [1] is 98.6%; in experiment [2], 97.2%; in experiment [3], 111%; in experiment [4] it was 101%; in experiment [5], 101%; in experiment [6], 99.3%. Moreover, the results for the growth in experiment [7], in experiment [8] and in experiment [9] were 110%, 111% and 105%, respectively.

Take `Cn1cnc([N+](=O)[O-])c1Sc1nc(N)nc2nc[nH]c12`: the growth in [1] was -19.5% (active); in experiment [2] it was 29.5%; in [3], 28.7%; in experiment [4], 42.8%; in [5], 2.59% (active); in [6] it was -13.1% (active). The growth in experiment [7] is 22.7%; in experiment [8], 65.6%; in experiment [9] it was 32.4%.

For the compound `Nc1nc(Nc2ccccc2SSc2ccccc2Nc2nc(N)nc(-c3ccc(I)cc3)n2)nc(-c2ccc(I)cc2)n1`, the growth was 61.4% in [1]; 60.2% in experiment [2]; 84.9% in [3]; 107% in [4]; 116% in [5]; 50.3% in experiment [6]. The figures for the growth in experiment [7], in experiment [8] and in experiment [9] were 94.1%, 89.1% and 49.6%, respectively.

For the compound `CCN(CC)c1ccc(/C=C/C(=O)c2cccc(NS(C)(=O)=O)c2)cc1`, the growth in [10] was -4.7% (active); in experiment [3], 64.4%; in experiment [4] it was 42.2%; in experiment [5], 51.1%; in experiment [6], 9.33% (active); in [7], 48.5%. The growth in [8] is 28.5%; in experiment [9], 26.4%.

In the case of `CN(C)c1ccc(-n2nc3ccccc3n2)cc1`, the growth was 357% in experiment [1]; 97.3% in experiment [2]; 80.3% in [3]; 115% in [4]; 113% in [5]; -38.5% (active) in [6]. For the same compound, the growth is 93.7% in experiment [7], 96.4% in [8] and 106% in experiment [9].

In the case of `O=C1/C=C/[C@@H](O)[C@@H]2C[C@@H](O)C[C@H]2/C=C/CCC[C@H](CO)O1`, the growth was 37.4% in experiment [1]; 35.4% in experiment [2]; 52.8% in experiment [3]; 26.2% in experiment [4]; 50.7% in [5]; 49.9% in [6]. Also, the growth in experiment [7] is -2.9% (active); in experiment [8], 35.5%; in experiment [9] it was 15.9%.

Consider `CC(=O)O[C@H]1CC[C@@]2(C)C(=CC[C@@H]3[C@@H]2CC[C@]2(C)C(c4cccnc4)=CC[C@@H]32)C1`, for which the growth in [10] is 30.8%; in experiment [3], 95.6%; in experiment [4], 47.2%; in experiment [5], 76.7%; in experiment [6] it was 62.6%; in [7] it was 70.3%. In addition, the values for the growth in [8] and in experiment [9] were -7.37% (active) and 45.4%, respectively.

For the compound `FC(F)(F)c1cc(-c2nnc3n2N=C(N2CCCC2)CS3)cc(C(F)(F)F)c1`, the growth in experiment [1] was 95%; in experiment [2], 74.4%; in experiment [3], 106%; in [4], 102%; in [5] it was 21%; in [6], 87%. The growth is 53.6% in experiment [7], 46.8% in experiment [8] and 80.2% in experiment [9].

Take `CCSCC1CC(O)(c2ccccc2)C(c2ccccc2)C(c2ccc(Cl)cc2)O1` (stereo unspecified): the growth in experiment [1] was 4.54% (active); in [2] it was -11.2% (active); in experiment [3], 24.7%; in [4], 33.8%; in [5], 9.49% (active); in [6], 32.6%. Also, the growth was -26.4% (active) in [7], -11% (active) in experiment [8] and 17.1% in experiment [9].

In the case of `c1ccc2c(-c3nc4ccccc4[nH]3)cccc2c1`, the growth in experiment [1] is 33.2%; in experiment [2], 47.4%; in experiment [3] it was 62.9%; in experiment [4] it was 77.3%; in experiment [5], 30.8%; in experiment [6] it was 44.1%. Also, the growth in experiment [7] was 12.2%; in [8], 44.5%; in experiment [9], -16.2% (active).

Regarding `COc1cccc(N2CCN(c3cccc(C)n3)CC2)c1`, the growth is 115% in experiment [1]; 87.1% in experiment [2]; 96.5% in experiment [3]; 116% in experiment [4]; 107% in experiment [5]; -11.8% (active) in experiment [6]. Besides, the values for the growth in [7], in [8] and in [9] were 87.5%, 100% and 95.5%, respectively.

The record behind these values is PubChem BioAssay (NCI).
